Measurements taken from the supplement of paper PMC11006884.
The full data set covers some 6,500 targets. This sample favours those with a hit. About 2% of all pairs of compound and target were hits. Values without a mark were called inactive.

Compound: COC(=O)C#Cc1ccccc1 [methyl 3-phenylpropiolate]
Assay: log2 ratio of iodoacetamide-alkyne labeling of the cysteine site, DMSO over compound (competition); higher = stronger covalent engagement of the cysteine by the compound, active = 1 or more
Conditions: 500 µM; treatment time 1 h; system: HEK293T cell lysate
Outline: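 The log2 competition ratio per cysteine is defined as mean reporter intensity in control channels over mean reporter intensity in compound channels. Lysate from HEK293T cells (2 mg/mL) received electrophile (500 µM) or vehicle for 1 h at ambient temperature, followed by iodoacetamide alkyne for 1 h. Samples were clicked to sCIP-TMT reagents, pooled, trypsin-digested overnight at 37 °C, streptavidin-enriched, acid-eluted and run on Orbitrap Eclipse LC-MS/MS with FAIMS, with quantification in FragPipe. Three replicates with duplicate channels were used, and any cysteine quantified in only one replicate was excluded.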

UniProt P11413, sequence (P11413 whole entry, looked up): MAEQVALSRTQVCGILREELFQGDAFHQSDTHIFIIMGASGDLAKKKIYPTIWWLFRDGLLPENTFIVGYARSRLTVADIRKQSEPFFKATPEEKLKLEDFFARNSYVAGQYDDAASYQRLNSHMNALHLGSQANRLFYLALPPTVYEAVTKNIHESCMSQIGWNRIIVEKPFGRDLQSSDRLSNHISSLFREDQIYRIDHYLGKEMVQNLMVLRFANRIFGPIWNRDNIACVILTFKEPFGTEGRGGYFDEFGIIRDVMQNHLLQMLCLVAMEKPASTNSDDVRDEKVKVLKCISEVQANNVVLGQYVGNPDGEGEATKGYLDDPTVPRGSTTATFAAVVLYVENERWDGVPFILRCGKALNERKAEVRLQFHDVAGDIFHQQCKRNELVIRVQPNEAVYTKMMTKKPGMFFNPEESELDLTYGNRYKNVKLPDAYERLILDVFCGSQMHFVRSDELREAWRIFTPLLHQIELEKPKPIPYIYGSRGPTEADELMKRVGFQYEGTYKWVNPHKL
UniProt P50990, sequence (P50990 whole entry, looked up): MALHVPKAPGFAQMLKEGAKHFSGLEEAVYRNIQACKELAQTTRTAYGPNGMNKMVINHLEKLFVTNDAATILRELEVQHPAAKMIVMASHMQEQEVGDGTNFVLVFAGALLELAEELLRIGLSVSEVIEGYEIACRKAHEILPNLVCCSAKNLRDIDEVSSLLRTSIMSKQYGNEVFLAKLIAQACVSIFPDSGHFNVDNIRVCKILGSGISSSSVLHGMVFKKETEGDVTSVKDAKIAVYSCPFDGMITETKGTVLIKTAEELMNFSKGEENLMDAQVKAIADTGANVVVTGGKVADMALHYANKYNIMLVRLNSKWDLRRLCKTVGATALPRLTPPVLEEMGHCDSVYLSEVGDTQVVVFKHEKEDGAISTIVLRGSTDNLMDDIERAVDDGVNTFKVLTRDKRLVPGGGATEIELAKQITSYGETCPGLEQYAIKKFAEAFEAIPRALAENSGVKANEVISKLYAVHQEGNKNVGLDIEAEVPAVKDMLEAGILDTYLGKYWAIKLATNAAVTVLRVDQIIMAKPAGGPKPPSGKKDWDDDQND
UniProt P06132, sequence (P06132 whole entry, looked up): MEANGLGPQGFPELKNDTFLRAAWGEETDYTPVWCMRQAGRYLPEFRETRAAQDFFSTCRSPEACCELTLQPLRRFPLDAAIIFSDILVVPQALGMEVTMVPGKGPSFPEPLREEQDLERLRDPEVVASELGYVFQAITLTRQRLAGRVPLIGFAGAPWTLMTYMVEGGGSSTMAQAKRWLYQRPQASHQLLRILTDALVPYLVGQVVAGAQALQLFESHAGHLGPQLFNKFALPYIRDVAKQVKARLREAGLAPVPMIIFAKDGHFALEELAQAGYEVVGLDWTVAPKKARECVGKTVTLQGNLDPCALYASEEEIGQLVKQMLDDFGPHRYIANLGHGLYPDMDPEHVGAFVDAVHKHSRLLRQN
UniProt P00492, sequence (P00492 whole entry, looked up): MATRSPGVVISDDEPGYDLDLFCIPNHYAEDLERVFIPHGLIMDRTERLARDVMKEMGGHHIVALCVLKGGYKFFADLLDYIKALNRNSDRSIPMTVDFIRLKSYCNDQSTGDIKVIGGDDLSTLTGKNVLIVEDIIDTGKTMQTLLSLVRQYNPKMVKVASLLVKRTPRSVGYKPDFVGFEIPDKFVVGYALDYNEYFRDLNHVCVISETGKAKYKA
UniProt P21359, sequence (P21359 whole entry, looked up): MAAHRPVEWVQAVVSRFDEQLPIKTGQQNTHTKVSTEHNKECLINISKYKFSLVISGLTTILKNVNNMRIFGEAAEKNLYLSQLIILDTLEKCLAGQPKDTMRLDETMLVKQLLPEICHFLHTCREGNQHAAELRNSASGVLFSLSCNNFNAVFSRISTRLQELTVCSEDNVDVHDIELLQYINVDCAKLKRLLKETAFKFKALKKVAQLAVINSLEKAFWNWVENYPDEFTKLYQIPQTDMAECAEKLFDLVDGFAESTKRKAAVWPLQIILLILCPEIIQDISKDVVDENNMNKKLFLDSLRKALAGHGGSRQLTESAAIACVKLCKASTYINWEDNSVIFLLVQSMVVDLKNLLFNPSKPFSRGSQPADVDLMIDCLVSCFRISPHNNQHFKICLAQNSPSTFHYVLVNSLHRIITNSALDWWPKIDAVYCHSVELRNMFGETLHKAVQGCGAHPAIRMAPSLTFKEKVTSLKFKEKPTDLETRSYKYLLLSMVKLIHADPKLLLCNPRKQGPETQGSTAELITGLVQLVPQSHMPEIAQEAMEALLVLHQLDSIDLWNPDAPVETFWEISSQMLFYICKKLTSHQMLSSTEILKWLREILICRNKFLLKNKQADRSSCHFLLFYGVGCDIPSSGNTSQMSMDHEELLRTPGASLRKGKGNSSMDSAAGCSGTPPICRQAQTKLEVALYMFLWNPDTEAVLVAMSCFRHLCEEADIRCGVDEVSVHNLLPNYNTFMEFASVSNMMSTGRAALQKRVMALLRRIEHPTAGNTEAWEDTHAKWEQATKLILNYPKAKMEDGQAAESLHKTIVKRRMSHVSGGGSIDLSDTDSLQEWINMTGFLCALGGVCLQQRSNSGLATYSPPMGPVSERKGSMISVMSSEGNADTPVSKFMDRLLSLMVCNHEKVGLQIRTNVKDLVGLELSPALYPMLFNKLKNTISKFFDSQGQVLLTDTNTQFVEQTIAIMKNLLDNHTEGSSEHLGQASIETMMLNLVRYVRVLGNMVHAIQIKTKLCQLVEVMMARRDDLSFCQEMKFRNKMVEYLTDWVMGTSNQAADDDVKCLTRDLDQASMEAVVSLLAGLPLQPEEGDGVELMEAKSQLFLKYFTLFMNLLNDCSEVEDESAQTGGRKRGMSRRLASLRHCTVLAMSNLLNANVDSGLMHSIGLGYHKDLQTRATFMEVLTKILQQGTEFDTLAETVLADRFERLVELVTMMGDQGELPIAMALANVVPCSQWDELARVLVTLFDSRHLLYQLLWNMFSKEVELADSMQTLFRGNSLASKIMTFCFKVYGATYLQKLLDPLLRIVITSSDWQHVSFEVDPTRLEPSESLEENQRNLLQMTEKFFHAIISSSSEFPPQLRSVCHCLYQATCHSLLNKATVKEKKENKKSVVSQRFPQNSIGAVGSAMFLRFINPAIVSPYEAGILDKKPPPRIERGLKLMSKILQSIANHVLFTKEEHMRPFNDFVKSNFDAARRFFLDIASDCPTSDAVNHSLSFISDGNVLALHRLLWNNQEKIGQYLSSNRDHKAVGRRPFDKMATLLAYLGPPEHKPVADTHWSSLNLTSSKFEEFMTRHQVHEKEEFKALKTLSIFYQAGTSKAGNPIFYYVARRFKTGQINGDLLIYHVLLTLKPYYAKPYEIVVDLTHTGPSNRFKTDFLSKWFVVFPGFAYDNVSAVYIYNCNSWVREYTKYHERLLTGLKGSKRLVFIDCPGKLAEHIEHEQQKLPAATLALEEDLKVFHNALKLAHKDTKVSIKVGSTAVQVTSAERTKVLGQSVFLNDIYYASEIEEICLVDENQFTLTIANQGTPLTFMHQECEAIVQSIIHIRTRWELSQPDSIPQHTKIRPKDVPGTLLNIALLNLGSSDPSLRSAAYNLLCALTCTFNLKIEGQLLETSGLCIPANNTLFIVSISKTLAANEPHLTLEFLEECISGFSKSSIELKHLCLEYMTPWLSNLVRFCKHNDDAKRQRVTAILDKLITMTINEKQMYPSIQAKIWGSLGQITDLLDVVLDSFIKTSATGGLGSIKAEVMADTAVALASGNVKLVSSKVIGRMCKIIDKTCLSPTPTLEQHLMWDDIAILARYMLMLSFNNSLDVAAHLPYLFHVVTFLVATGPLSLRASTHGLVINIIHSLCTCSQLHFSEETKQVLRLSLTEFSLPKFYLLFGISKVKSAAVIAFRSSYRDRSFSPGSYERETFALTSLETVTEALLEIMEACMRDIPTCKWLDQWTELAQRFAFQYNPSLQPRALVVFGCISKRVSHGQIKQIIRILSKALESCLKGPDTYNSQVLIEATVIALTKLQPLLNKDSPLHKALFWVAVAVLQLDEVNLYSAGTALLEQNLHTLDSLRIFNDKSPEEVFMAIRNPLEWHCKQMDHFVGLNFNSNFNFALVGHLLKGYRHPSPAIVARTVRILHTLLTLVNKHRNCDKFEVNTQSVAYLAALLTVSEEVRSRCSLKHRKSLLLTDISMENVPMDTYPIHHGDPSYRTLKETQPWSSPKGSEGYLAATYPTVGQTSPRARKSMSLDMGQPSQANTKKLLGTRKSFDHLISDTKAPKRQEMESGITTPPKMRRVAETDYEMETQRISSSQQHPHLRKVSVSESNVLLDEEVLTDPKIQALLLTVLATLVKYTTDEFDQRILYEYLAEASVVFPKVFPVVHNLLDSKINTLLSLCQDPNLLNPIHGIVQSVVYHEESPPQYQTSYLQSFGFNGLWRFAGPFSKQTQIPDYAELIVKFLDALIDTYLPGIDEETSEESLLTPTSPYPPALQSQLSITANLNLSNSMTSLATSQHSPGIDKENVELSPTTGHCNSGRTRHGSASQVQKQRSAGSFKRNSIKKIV
UniProt P18085, sequence (P18085 whole entry, looked up): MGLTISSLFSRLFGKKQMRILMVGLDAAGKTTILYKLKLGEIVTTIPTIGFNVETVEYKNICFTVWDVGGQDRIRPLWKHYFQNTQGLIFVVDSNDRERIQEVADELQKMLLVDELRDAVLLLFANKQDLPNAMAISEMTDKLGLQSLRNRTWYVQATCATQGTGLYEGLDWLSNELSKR

| Target | log2 ratio of iodoacetamide-alkyne labeling |
| --- | --- |
| CCT8 C244 (UniProt P50990) | 0.242 |
| G6PD C385 (UniProt P11413) | 0.327 |
| RPL17 C144 (UniProt P18621) | 0.131 |
| RNH1 C85 (UniProt P13489) | 0.0022 |
| PPP2R1B C306 (UniProt P30154) | 0.0579 |
| APC C1387 (UniProt P25054) | 0.256 |
| UROD C308 (UniProt P06132) | 0.28 |
| HPRT1 C206 (UniProt P00492) | 0.0837 |
| SMC2 C585 (UniProt O95347) | 0.258 |
| CA2 C205 (UniProt P00918) | -0.11 |
| EPRS C92 (UniProt P07814) | 0.571 |
| PARP1 C128 (UniProt P09874) | 0.229 |
| NF1 C383 (UniProt P21359) | 0.376 |
| ARF4 C62 (UniProt P18085) | -0.015 |
